Compound activity (PubChem BioAssay)
A selection: hits, their analogues and other compounds. The true share with any hit is near 2.4%.
D2 ag-1 – human D2 receptor agonism in beta-arrestin assay. DiscoveRx PathHunter D2 beta-arrestin, luminescence, 90 min; 100% = 57 uM dopamine signal. activation, % (concentration not given with the values). 360,000 tested, 0.084% active. AID 624465; in the data active = activation above about 40%; inconclusive = between about 15% and that limit
Target sequence (P14416 whole entry, looked up): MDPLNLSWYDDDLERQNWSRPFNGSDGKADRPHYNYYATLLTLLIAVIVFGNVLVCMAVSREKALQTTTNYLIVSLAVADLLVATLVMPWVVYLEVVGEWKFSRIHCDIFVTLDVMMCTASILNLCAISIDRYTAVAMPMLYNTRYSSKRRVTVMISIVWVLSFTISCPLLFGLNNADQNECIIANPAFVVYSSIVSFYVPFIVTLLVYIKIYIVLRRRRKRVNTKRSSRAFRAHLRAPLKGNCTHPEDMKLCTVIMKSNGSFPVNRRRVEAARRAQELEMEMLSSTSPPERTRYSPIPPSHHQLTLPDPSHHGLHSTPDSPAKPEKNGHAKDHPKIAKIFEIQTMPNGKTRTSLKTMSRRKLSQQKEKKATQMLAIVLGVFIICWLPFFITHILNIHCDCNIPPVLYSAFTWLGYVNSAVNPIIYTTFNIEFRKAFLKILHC
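DiscoveRx PathHunter D2 beta-arrestin cells (2,100/well) attached overnight, then compound-stimulated 90 min at 37 C in HBSS/10 mM HEPES/0.1% Tween-20 buffer; beta-galactosidase complementation read by luminescence after 1 h at ambient temperature. Dopamine 57 uM final (EC100) as control.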
D2 ag-2 – D2 dopamine receptor (human) agonism; P14416; HEK293 T-REx D2 cells, calcium flux agonist mode; activation, % at 2 µM; 340,000 tested, 0.53% active;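 active = activation over 3 SD above normal in the single-dose calcium agonist read, cut at about 30% in these data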
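Tetracycline-induced HEK293 T-REx cells with force-coupled D2 receptor, plated overnight at 30 C, loaded with no-wash calcium dye. After a 10 s baseline, compound was pin-added and calcium flux read kinetically for 180 s; calcium rises flagged agonists.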
D2 PAM-1 – positive allosteric modulators of human D2 dopamine receptor. P14416. HEK293 T-REx D2, calcium flux, EC20 dopamine potentiation. potentiation, % at 10 µM. 340,000 tested, 0.34% active. AID 485347;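 active = potentiation over 3 SD above the plate norm, cut at about 30% in these data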
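Tetracycline-induced Hek293 Trex D2 cells, force-coupled to calcium, loaded with no-wash calcium dye. Compound added with 180 s kinetic read for agonism, then EC20 dopamine and a further 180 s read for potentiation.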
D2 antagonist – D2 dopamine receptor (human) antagonism | 340,000 tested, 2% active | inhibition, % at 10 µM | P14416 | HEK293 TREx D2 cells, calcium flux, dopamine EC80; in the data active = inhibition above about 30%; inactive = below that, where a call was filed
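Dopamine at EC80 is the agonist stimulus; test compounds precede it by 180 s. Calcium flux read kinetically in a force-coupled, inducible HEK293 T-REx D2 cell line.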
D2 PAM-2 – human D2 receptor positive allosteric modulation; P14416; DiscoveRx D2 beta-arrestin cells, luminescence, 90 min; 100% = 57 uM dopamine signal; potentiation, % (test concentration not listed); 360,000 tested, 0.23% active; AID 624464; in the data active = potentiation above about 50%; inconclusive = mostly about 30% to 49%
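PathHunter D2 cells, attached overnight at 37 deg C, received compound in DMSO plus dopamine at EC20 (50 nM final) for 90 min at 37 deg C. Beta-arrestin recruitment was read as luminescence after 1 h with detection reagent at ambient temperature.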
Large screens that a line does not name were inactive.

O=C1c2cccc3c(N4CCCCC4)ccc(c23)C(=O)N1c1cccc(O)c1	D2 ag-2 57
O=c1c2cc(NC(=S)NCCCN3CCC(Cc4ccccc4)CC3)ccc2nc2n1CCCCC2	D2 antagonist 52
O=C(Nc1ccc(C(=O)N2CCCCC2)cc1)c1nsc2ccccc12	none (no result: D2 ag-1, D2 antagonist, D2 PAM-2)
CCCn1c(C)nc2cc(Cl)c(N3CCN(c4nc(-c5ccc(C)cc5)cs4)CC3)cc21	D2 antagonist 40
Cc1cc(C(=O)CSc2nnc(-c3ccc(F)cc3)o2)c(C)n1CC1COc2ccccc2O1 (stereo not drawn)	D2 antagonist 41
Cc1cc(N2CCCCC2)nc(N)n1	D2 ag-2 69, D2 antagonist 60
Cc1ccccc1S(=O)Cc1ccc(C(=O)NC2CCN(Cc3ccccc3)CC2)o1 (stereo not drawn)	D2 antagonist 44
CC1CCN(CCNC(=S)Nc2ccc(Cl)cc2)CC1	D2 antagonist 30.7
CCOC(=O)CNC(=O)c1cn(CC(C)C)c(=O)c2cc(OC)c(OC)cc12	D2 antagonist 31
COCCN(C(=O)CCC(=O)Nc1cc(C)on1)C(C(=O)NC(C)(C)C)c1ccc(OC)cc1 (stereo not drawn)	none
Cn1c(N)c(S(=O)(=O)N2CCN(c3ccccc3)CC2)c(=O)n(C)c1=O	none
Cc1ccc(NC(=O)COc2ccc(-n3cnnn3)cc2)cc1C	D2 antagonist 42
COc1ccc(CN2CCC(Cc3ccccc3)CC2)cc1OC	none
O=C(Nc1ccc(Cl)cn1)c1cccc(S(=O)(=O)N2CCCC2)c1	none
CCc1cc(=O)oc2cc(OCC(=O)NCCCn3ccnc3)ccc12	D2 antagonist 37.4
CCn1cc(C(=O)NCC(=O)OC)c2cc(OC)c(OC)cc2c1=O	none
COc1ccccc1CNC(=O)CCC1N=C2c3ccccc3N=C(SCC(=O)Nc3ccc(N(C)C)cc3)N2C1=O (stereo not drawn)	none (no result: D2 ag-1, D2 antagonist, D2 PAM-2)
OCCN1CCN(Cc2ccc3ccccc3c2)CC1	none
COc1ccc(C2CC(C(F)(F)F)n3nc(C(=O)NCc4c(C)nn(C)c4C)c(Cl)c3N2)cc1 (stereo not drawn)	none
N#CCOC(=O)C1CCN(S(=O)(=O)c2ccc3c(c2)OCCO3)CC1	D2 PAM-1 34
Cc1nnc(N/N=C/c2cccc(OCc3ccc(Cl)c(Cl)c3)c2)n1N	D2 PAM-2 74.3
Cc1ccc(NC2=C(NC(=O)c3ccccc3)C(=O)c3ccccc3C2=O)cc1Cl	D2 PAM-2 65
Cc1ccn2c(=O)cc(CSc3nnc(C)s3)nc2c1	none (no result: D2 ag-1, D2 antagonist, D2 PAM-2)
Cc1nc2ccc(Cl)cc2nc(C)/c1=N\O	D2 PAM-2 83
CCOc1ccc(NC(=O)CC2C(=O)N(c3ccccc3)C(=O)N2Cc2ccc3c(c2)OCO3)cc1 (stereo not drawn)	none (no result: D2 ag-1, D2 ag-2, D2 antagonist, D2 PAM-2)
CCc1c(C)nc2nc(SCc3ccccc3Cl)[nH]n2c1=O	D2 antagonist 32
COc1ccc(OC(F)(F)F)cc1CC1(C)C(=O)Nc2ccc(S(=O)(=O)NC3CCCCC3)cc21 (stereo not drawn)	none (no result: D2 ag-2, D2 PAM-1, D2 antagonist)
CC(C)COC(=O)n1c(SCC(N)=O)nc2ccccc21	none
CC(=O)OCCNc1cc(N2CCN(C)CC2)c2noc3c2c1C(=O)c1ccccc1-3	none
Cc1ccccc1CN1CCC(n2nccc2NC(=O)c2ccc3c(c2)OCO3)CC1	none
COc1ccc(/C=C/c2ccncc2)c2ccccc12	D2 antagonist 44.6
COc1ccc(/C=C/C(=O)c2ccc(C(=O)/C=C/c3ccc(OC)c(OC)c3)cc2)cc1OC	D2 antagonist 33.6
Cc1cc(NC(=O)c2cc(-c3ccc(OC(C)C)cc3)nc3ccccc23)no1	D2 PAM-1 30
CC1Sc2ccc(S(=O)(=O)CCC(=O)NC3CCCCC3C)cc2NC1=O (stereo not drawn)	none
O=c1ccn([C@@H]2O[C@H](CNS(=O)(=O)C3CC3)[C@@H](O)[C@H]2O)c(=O)[nH]1	none (no result: D2 ag-2, D2 PAM-1, D2 antagonist)
O=S(=O)(c1ccccc1)N1CCCN(S(=O)(=O)c2ccccc2)CC1	none
COc1ccc(OC)c2sc(NC(=O)C3CC3)nc12	D2 antagonist 65
c1ccc(-c2noc(CN3CCc4sccc4C3)n2)cc1	D2 antagonist 35.3
N/C(=N\OC(=O)c1ccc(Cl)c([N+](=O)[O-])c1)c1ccccn1	D2 PAM-1 36.5, D2 PAM-2 inconclusive
